Pf apPOL block: Pf-apPOL inhibitors, biochemical, fluorescence | Plasmodium falciparum apicoplast DNA polymerase (apPOL) | Recombinant Pf-apPOL, molecular beacon fluorescence, 1.5 h | inhibition, % at 10 µM | hit rate 0.25% among 210,000 | AID 1794808, 2022
mHTT-CaM PPI inh: mutant huntingtin-calmodulin interaction inhibitors – biochemical, AlphaScreen, primary screen. P42858. AlphaScreen His-mHTT/GST-CaM binding, luminescence. inhibition, % at 15 µM. hit rate 3.6% among 190,000;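 further: 0% = both proteins with DMSO and 100% = one protein alone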
Active calls of the source: *; / = no result shown. Many of the other results were omitted from the sample, so hits are more common in it than they were. No stated cut-off is given here; in the data, active means inhibition above about 50%; inactive means the rest.

SMILES	Pf apPOL block	mHTT-CaM PPI inh
CCOc1ccc(C=NNC(=S)Nc2ccc(S(=O)(=O)N3CCCCC3)cc2)cc1	-2.4	/
Cc1ccc(C(=O)N2CCCCC2CCN(C)C)s1 (stereo unspecified)	-1.6	-0.6
COC(=O)COc1ccc2c(-c3cc4ccccc4oc3=O)cc(=O)oc2c1	-8.2	-1.6
COc1ccc(C2CC(c3ccccc3)Nc3nnnn32)cc1 (stereo unspecified)	1.7	-0.6
O=C(Nc1nncs1)C1CC(=O)N(CCc2c[nH]c3ccc(Cl)cc23)C1 (stereo unspecified)	-2.4	7.2
CC(C)(C)CC(C)(C)N=C1Nc2ccccc2N[C@]12C[C@H]1CCCC(=O)N3CC[C@@H](C2)[C@@H]13	-6.1	49.1
O=C(NCc1ccco1)N1CCc2c(nc3cc(-c4ccccc4Cl)[nH]n3c2=O)C1	-2.0	24.0
Cn1cc(OCc2ccc(F)cc2)c(=O)cc1C(=O)N1CCN(C(=O)c2ccco2)CC1	-7.5	-9.5
COc1cc2nc(NC(=O)Nc3cccs3)sc2cc1OC	11.2	8.9
COc1ccc(Br)c(C(=O)N2CCN(CCn3cccn3)CC2)c1	-10.2	-10.8
O=[N+]([O-])c1cc(Br)c2nsnc2c1N1CCCCCC1	/	51.4*
CC1=CC(=NS(=O)(=O)c2ccc(Br)cc2)C=C(C)C1=O	-4.7	52.0*
COc1ccc(-c2cc3c(c4c2ccn4C)C2CCC3C2)cc1F (stereo unspecified)	-2.9	46.6
Cn1nc(C(=O)NCc2ccc(Cl)cc2)c2c1CCN(C(=O)CC1CCCC1)C2	2.7	41.4
CC(C)c1ccc(N=Cc2c[nH]c3ccccc23)cc1	-0.8	2.0
COc1ccc(NC(=O)N2CCN(c3ccc(-n4nc(C)cc4C)nn3)CC2)cc1	-9.0	8.6
O=C1[C@H](Cc2ccccc2)NCCCC[C@H](c2ccc(Cl)cc2)N1Cc1ccc(Cl)cc1	-6.2	11.2
N#CC1=C(N)OC2=C(C(=O)CCC2)C1c1cc2c(cc1[N+](=O)[O-])OCO2 (stereo unspecified)	-0.1	90.3*
CN(C)C(=O)C1CCN(c2nc3ccc(-c4ccccc4)nc3s2)CC1	0.4	8.1
COc1ccc(-n2nc(C(=O)NCC(=O)Nc3ccc(F)cc3)c3ccccc3c2=O)c(OC)c1	6.8	88.0*
Fc1cc(F)cc(CN2CCc3nc(N4CCOCC4)ncc3C2)c1	38.2	1.0
N#C/C(=C\c1cc2c(cc1Br)OCO2)c1ccc([N+](=O)[O-])cc1	3.2	6.6
COc1cccc(C2=NN3C(C2)c2cccc(OC)c2OC32CCCCC2)c1 (stereo unspecified)	-14.2	52.0*
CC(=O)NS(=O)(=O)c1ccc(NC(=O)c2ccc([N+](=O)[O-])c(C)c2)cc1	-6.3	4.8
COc1ccccc1CNc1ccccc1	-10.0	2.7
SMILES	Pf apPOL block	mHTT-CaM PPI inh
O=S(=O)(NC1CCCCC1)c1ccc2[nH]c3c(c2c1)CCCCC3	-3.0	95.5*
O=C1c2ccccc2C(=O)c2c1oc1c3c(ccc21)OCN(Cc1ccco1)C3	-4.8	93.0*
COc1ccc(-c2nn(-c3ccccc3)cc2C2SCC(=O)N2Cc2ccccc2)cc1 (stereo unspecified)	-5.1	87.0*
O=C1C2=C(Nc3ccccc3SC2c2cccs2)c2ccccc21 (stereo unspecified)	5.7	73.0*
COc1ccc(OC)c(NC(=O)c2c(NC(=O)CNCc3ccco3)sc3c2CCC3)c1	-0.6	3.4
CCOc1ccc2ccccc2c1C(=O)N1CCN(CCn2cccn2)CC1	-9.7	-3.8
COc1ccc(NC(C)=O)cc1NC(=O)Cc1cn(Cc2ccccc2)c2ccccc12	-8.5	82.9*
COc1ccc(OCC(=O)N2CCC3(CC2)Nc2cc(C)ccc2-n2cccc23)cc1	4.5	54.3*
O=C1C(Nc2ccc(O)cc2)=CC(=NS(=O)(=O)c2cccs2)c2ccccc21	1.6	94.0*
CCn1cnc2c1c(=O)n(CC(C)C)c(=O)n2-c1ccc(C)cc1C	1.0	20.1
O=C(CSc1nc(-c2ccccc2)cn1-c1ccccc1F)Nc1ccccc1	5.2	54.0*
Cc1nc(C(=O)Nc2cccc(F)c2)c(C)n1C1CCN(S(C)(=O)=O)CC1	-6.0	-1.2
CCOc1ccc(S(=O)(=O)NC(=O)c2ccccc2)cc1	0.5	-14.2
Cc1ccc(CN2CCCC(c3nncn3Cc3ccccc3)C2)o1 (stereo unspecified)	2.2	10.1
Cn1c(=O)n(C)c2cc(/C=C3\C(=O)NN(c4ccc(Br)cc4)C3=O)ccc21	5.3	2.0
COc1ccc(C(CCN2CCCC(C)C2)c2c(O)cc(OC)cc2OC)cc1 (stereo unspecified)	-1.3	15.3
C=C(C)CC1Nc2ccccc2NC1CC(=C)C (stereo unspecified)	/	56.0*
CCCCN(CC)S(=O)(=O)c1ccc(C(=O)Nc2nnc(CC)o2)cc1	-2.1	24.0
Cc1ccc(NC(NC(=O)c2cccs2)C(=O)c2ccccc2)cc1 (stereo unspecified)	-3.4	38.0
CCN(CC)C1C(=O)Nc2ccc(Br)cc2C1c1ccccc1Cl (stereo unspecified)	13.1	94.0*
CCC(C)NC(=O)CSc1nc2n[nH]c(C)c2c(=N)n1-c1ccc(OC)cc1 (stereo unspecified)	-4.0	48.0
O=C1S/C(=C\C=C\c2ccc([N+](=O)[O-])cc2)C(=O)N1c1ccccc1	-26.7	15.0
